This is a sample that favours compounds with a hit; in the whole collection about 12% have one here.
L3MBTL1 inh – L3MBTL1 (human) inhibition; 0.66% of 230,000 active; AlphaScreen L3MBTL1–H3K9me1 peptide binding; Q9Y468; Potency, µM (titrated, usually from 57.1 µM), for the others: at the highest dose activity, negative = inhibition, usual class: inhibitors; also: potency is read from the fitted curve at half-maximal effect; % is scaled to controls: 0 for no effect and ±100 for the full control effect; nearly all actives have a fitted effect of over 60% in size
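AlphaScreen proximity signal between nickel-chelate acceptor and streptavidin donor beads (final 10 ug/mL) reports binding of 50 nM L3MBTL1 to 75 nM biotin-H3 K9me1 peptide; complex incubated with compounds 30 min at room temperature; cefsulodin titration as control.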
G9a block – blocks human histone lysine methyltransferase G9a | Potency, µM (series often up to 102 µM), for inactives: at the highest dose activity, negative = inhibition, actives largely listed as inhibitors | AID 504332 | Q96KQ7 | G9a H3K9 monomethylation, AlphaScreen, 2 h | 8.8% of 350,000 active; also: potency is read from the fitted curve at half-maximal effect; % is scaled to controls: 0 for no effect and ±100 for the full control effect; nearly all actives have a fitted effect of over 75% in size
Target sequence (Q96KQ7 913-1193 limits assumed): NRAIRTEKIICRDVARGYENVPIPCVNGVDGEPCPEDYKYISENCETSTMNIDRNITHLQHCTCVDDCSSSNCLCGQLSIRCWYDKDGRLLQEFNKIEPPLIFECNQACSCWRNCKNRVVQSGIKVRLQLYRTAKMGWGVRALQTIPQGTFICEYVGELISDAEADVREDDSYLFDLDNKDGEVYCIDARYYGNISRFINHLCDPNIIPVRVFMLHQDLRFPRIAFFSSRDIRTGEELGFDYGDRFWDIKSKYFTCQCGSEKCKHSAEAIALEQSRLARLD
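G9a (20 nM) preincubated 15 min RT with compounds, then 500 nM biotinylated H3K9 peptide and 20 uM SAM added; 2 h RT reaction. Monomethyl-H3K9 product detected by AlphaScreen with anti-H3K9me1 antibody, streptavidin donor and anti-rabbit IgG acceptor beads.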
Sfp PPTase inh – Sfp phosphopantetheinyl transferase inhibition | Q9F4F7 | Potency, µM, for inactives: largest response in the series, negative = inhibition, most hits filed as inhibitors | Biochemical Sfp PPTase activity, qHTS | AID 1490 | 3.5% of 310,000 active;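 also: the enzyme is Sfp with the accession as filed and its product quenches rhodamine fluorescence; potency is read from the fitted curve at half-maximal effect; 0% = enzyme reaction without inhibitor and -100% = no enzyme wells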
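With Hepes-Na pH 7.6 buffer containing 10 mM MgCl2, Sfp (15 nM) modified BHQ-2-YbbR (12.5 uM) using rhodamine-CoA (5 uM). Two reads 30 minutes apart at 525/598 nm yielded each well's rate.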
BAZ2B inh – BAZ2B (human) inhibition. 4.4% of 360,000 active. Q9UIF8. Potency, µM (titrated, usually from 114 µM), inactives show at the highest dose activity change, negative = inhibition, actives largely listed as inhibitors. AlphaScreen BAZ2B-H3K14Ac peptide displacement. AID 504333; also: potency is read from the fitted curve at half-maximal effect; % is scaled to controls: 0 for no effect and ±100 for the full control effect; nearly all actives have a fitted effect of over 60% in size
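AlphaScreen luminescence quantifies BAZ2B engagement of H3K14Ac peptide; the protein and biotinylated peptide are both at 50 nM final, buffer PBS pH 7.4 with 0.01% Tween-20, all steps at room temperature.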
HP1b binding inh – HP1-beta chromodomain-methylated histone interaction inhibition. AID 540317. Potency, µM (titrated, usually from 114 µM), inactives show top-dose activity change, negative = inhibition, most hits filed as inhibitors. AlphaScreen HP1-beta / biotin-H3K9me3 peptide binding. 0.56% of 390,000 active. P83916; also: potency is read from the fitted curve at half-maximal effect; nearly all actives have a fitted effect of over 70% in size
Target sequence (P83916 whole entry, looked up): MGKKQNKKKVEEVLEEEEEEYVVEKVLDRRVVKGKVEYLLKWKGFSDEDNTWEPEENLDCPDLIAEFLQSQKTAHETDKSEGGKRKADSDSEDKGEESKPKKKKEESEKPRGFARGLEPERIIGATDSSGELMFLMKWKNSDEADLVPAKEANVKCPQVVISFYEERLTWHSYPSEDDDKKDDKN
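Compound inhibition of the preformed complex between 50 nM HP1-beta and 50 nM biotinylated H3K9me3 peptide was read by AlphaScreen. Buffer was PBS pH 7.4 with 0.01% Tween-20. Incubations ran 30 min at room temperature, with 10 ug/mL donor/acceptor beads.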
JMJD2A Tudor inh – blocks the human JMJD2A Tudor domain. 4.4% of 390,000 active. O75164. AlphaScreen JMJD2A-Tudor / H3K4me3 peptide binding. Potency, µM (doses to about 114 µM), for the others: at the top dose activity change, negative = inhibition, usual class: inhibitors; also: potency is read from the fitted curve at half-maximal effect; % is scaled to controls: 0 for no effect and ±100 for the full control effect; nearly all actives have a fitted effect of over 50% in size
Sfp inh conf – Sfp phosphopantetheinyl transferase inhibition, confirmation; Potency, µM (highest dose often 114 µM), without a hit: at the highest dose activity change, negative = inhibition, actives largely listed as inhibitors; Sfp PPTase enzymatic assay, qHTS titration; 79% of 380 active; shares compounds with Sfp PPTase inh;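 also: potency is read from the fitted curve at half-maximal effect; plate controls were uninhibited Sfp reaction for no effect and no enzyme control for full effect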
Target sequence (Q9F4F7 whole entry, looked up): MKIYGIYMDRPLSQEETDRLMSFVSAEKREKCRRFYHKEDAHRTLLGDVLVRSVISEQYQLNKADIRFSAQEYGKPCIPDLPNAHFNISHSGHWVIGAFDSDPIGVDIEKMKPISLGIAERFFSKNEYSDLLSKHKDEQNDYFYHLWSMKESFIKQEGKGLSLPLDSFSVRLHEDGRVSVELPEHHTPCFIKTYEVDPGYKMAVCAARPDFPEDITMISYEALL
Sfp gel assay – Blocks Sfp PPTase activity, gel read-out | shares compounds with Sfp PPTase inh | purified Sfp, gel-based phosphopantetheinylation read-out | 20% of 210 active | Potency, µM, usual class: inhibitors;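 active = potency below 100 µM; inconclusive = dose-dependent response but potency above 100 µM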;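 also: band intensities scaled against SCH202676 control wells before curve fitting; potency is an IC50 for inhibitors of Sfp transfer activity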
Starred values were filed as active, the others as inactive; ! = repeats disagree; [ ] = another dose, or the depositor's remark. Unless noted, calls follow the shape of the dose curve; as a rule, active = well fitted curve in the direction sought with a large enough effect; inconclusive = small, poorly fitted or top-dose-only effect, or another doubt; inactive = no such curve, though single readings can be large; an effect the other way counts as inactive or inconclusive.

Screening CCc1ccc(N2CC(C(=O)OCC(=O)Nc3ccccc3C)CC2=O)cc1 (stereo not drawn) returned L3MBTL1 inh -6%, G9a block -26%[12.7 µM], BAZ2B inh 0%, HP1b binding inh 47% and JMJD2A Tudor inh 3%.
Screening Cc1ccc(/C=C(\NC(=O)c2ccccc2)C(=O)NCC2CCCO2)o1 (stereo not drawn) returned L3MBTL1 inh 3%, G9a block 56µM*, Sfp PPTase inh 15%, BAZ2B inh -12%, HP1b binding inh 33% and JMJD2A Tudor inh -7%.
`COC(=O)c1ccc2nc3c(cc2c1)[C@@H]1CCN2C(=O)CCC[C@H](C3)[C@H]12` gave HP1b binding inh 34% and JMJD2A Tudor inh 1%.
For CN(C)c1ccc(C(=S)N2CCN(Cc3ccccc3)CC2)cc1 the results were L3MBTL1 inh -24%, G9a block 8.9µM*, Sfp PPTase inh 2.2µM*, BAZ2B inh 35µM*, HP1b binding inh inconclusive, JMJD2A Tudor inh 56µM* and Sfp inh conf 12µM*.
`CCN(CC)C(=O)CSC1=C(C#N)C(c2ccco2)C(C(=O)OCCOC)=C(C)N1` (stereo not drawn) gave L3MBTL1 inh -10%, G9a block 25µM*, Sfp PPTase inh 56µM*, BAZ2B inh inconclusive, HP1b binding inh 26% and JMJD2A Tudor inh 79µM*!.
Cn1c(/N=C/c2c(O)ccc3ccccc23)nc2ccccc21 was read as L3MBTL1 inh 35µM*, G9a block 1.8µM*, Sfp PPTase inh 0.89µM*, BAZ2B inh 56µM*, HP1b binding inh inconclusive, JMJD2A Tudor inh 40µM* and Sfp inh conf -9%.
Screening C=CCn1sc(N)c(C(=O)OCC)c1=S returned L3MBTL1 inh -3%, G9a block -20%, Sfp PPTase inh 0%, BAZ2B inh inconclusive, HP1b binding inh 8% and JMJD2A Tudor inh -35%.
For Clc1ccc(-c2nn3c(C4COc5ccccc5O4)nnc3s2)cc1 (stereo not drawn) the results were L3MBTL1 inh -1%, G9a block 7.1µM*, Sfp PPTase inh 14µM*, BAZ2B inh -22%, HP1b binding inh inconclusive, JMJD2A Tudor inh -23% and Sfp inh conf 33µM*.
`Cc1ccc(-c2cc(C(=O)NCc3ccco3)c3ccccc3n2)s1` gave L3MBTL1 inh -9%, G9a block 50µM*, Sfp PPTase inh 2.8µM*, BAZ2B inh inconclusive, HP1b binding inh 23%, JMJD2A Tudor inh -32%, Sfp inh conf 47µM* and Sfp gel assay inconclusive.
For COc1cc(CNCCN(C)C)c(Br)cc1OC1CCCC1 the results were L3MBTL1 inh -21%, G9a block -27%, Sfp PPTase inh 1%, BAZ2B inh -22%, HP1b binding inh 24% and JMJD2A Tudor inh -31%.
Cc1ccc2c(c1)C(N1CCCC1=O)CC(c1ccco1)N2 (stereo not drawn) was read as L3MBTL1 inh -1%, G9a block 10µM*, Sfp PPTase inh 40µM*, BAZ2B inh -38%, HP1b binding inh -10%, JMJD2A Tudor inh 21%[11.4 µM], Sfp inh conf 26µM* and Sfp gel assay inactive.
c1ccc(CSc2nnc(-c3ccco3)n2Cc2ccco2)cc1 was read as L3MBTL1 inh 0%, G9a block 50µM*, Sfp PPTase inh 4µM*, BAZ2B inh inconclusive, HP1b binding inh -1%, JMJD2A Tudor inh -32% and Sfp inh conf 33µM*.
Screening C[C@H]1C(=O)N(S(=O)(=O)c2ccc([N+](=O)[O-])cc2)[C@H]1c1ccc(F)cc1 returned Sfp PPTase inh 30%, HP1b binding inh 29% and JMJD2A Tudor inh -8%.
CCOc1ccc2cc(-c3nnc(Nc4ccc(C)cc4)s3)c(=O)oc2c1 was read as G9a block -40%[59 µM], BAZ2B inh -26%, HP1b binding inh 32% and JMJD2A Tudor inh -11%.
COc1cccc(Nc2ncc3nc(-c4cc(F)cc(F)c4)c(=O)n(CCC#N)c3n2)c1 was read as G9a block -1%[12.7 µM] and Sfp PPTase inh -8%.
Screening Cc1ccc(Nc2cc(C)nc(NCc3ccccc3)n2)cc1 returned L3MBTL1 inh -8%, G9a block 2%[59 µM], Sfp PPTase inh 13µM*, BAZ2B inh -9%, HP1b binding inh -13%, JMJD2A Tudor inh -30%, Sfp inh conf 30µM* and Sfp gel assay inactive.
`COC(=O)c1sc2ccccc2c1N` gave L3MBTL1 inh 2%, G9a block inconclusive, Sfp PPTase inh 14µM*, BAZ2B inh 13%, HP1b binding inh -1%, JMJD2A Tudor inh -28% and Sfp inh conf 47µM*.
For CN1CCN(C2=C(Cl)C(=O)N(c3ccc(Cl)c(Cl)c3)C2=O)CC1 the results were L3MBTL1 inh -1%, G9a block 32µM*, Sfp PPTase inh 4%, BAZ2B inh inconclusive, HP1b binding inh 42% and JMJD2A Tudor inh 22µM*.
`Cc1nnc(C)n1/N=C/c1cccn1C` gave L3MBTL1 inh 18%[11.4 µM], G9a block -6%[59 µM], Sfp PPTase inh 20%, BAZ2B inh -2%, HP1b binding inh -7% and JMJD2A Tudor inh -34%[11.4 µM].
`O=C(Nc1nnc(COc2ccc(Cl)cc2)s1)c1cccs1` gave L3MBTL1 inh -7%, G9a block inconclusive, Sfp PPTase inh 14µM*, BAZ2B inh 5%, HP1b binding inh inconclusive, JMJD2A Tudor inh -23%[11.4 µM] and Sfp inh conf 24µM*.
For Cc1ccc(-n2c(CCC(=O)O)ccc2-c2cccs2)cc1 the results were G9a block inconclusive, Sfp PPTase inh 14µM*, BAZ2B inh 50µM*, HP1b binding inh -7%, JMJD2A Tudor inh inconclusive and Sfp inh conf 24µM*.
`CC(=O)N=c1sc(S(N)(=O)=O)nn1C` gave L3MBTL1 inh 4%, G9a block 13µM*, Sfp PPTase inh 25µM*!, BAZ2B inh -17%, HP1b binding inh 34%, JMJD2A Tudor inh -7%, Sfp inh conf 47µM* and Sfp gel assay inactive.
Screening COc1ccc2nc(S(=O)Cc3ncc(C)c(OC)c3C)[nH]c2c1 (stereo not drawn) returned L3MBTL1 inh -13%, G9a block 1.4µM*, Sfp PPTase inh 20µM*!, BAZ2B inh 32µM*, HP1b binding inh 14µM*, JMJD2A Tudor inh 28µM* and Sfp inh conf 37µM*.
`Cc1ccc(N2CC(C(=O)Nc3ccc(Br)cc3)CC2=O)cc1` (stereo not drawn) gave G9a block -18%[59 µM], BAZ2B inh -5%, HP1b binding inh 36% and JMJD2A Tudor inh -23%.

Screens as filed in PubChem BioAssay.
